Bioassay records as filed in PubChem.
HttQ103 aggreg = qHTS Multiplex Assay to Identify Dual Action Probes in a Cell Model of Huntington: Aggregate Formation (GFP) | hit rate 1.1% among 220,000 | Potency, µM (series often up to 46.1 µM), for the others: at the highest dose activity change, negative = inhibition, usual class: inhibitors | PC12 HttQ103-GFP aggregates, Acumen cytometry, 40 h | AID 1688, 2009; note: potency is the fitted concentration of half-maximal effect; % is set by controls: 0 for no effect and ±100 for the full control effect; nearly all actives have a fitted effect of over 60% in size
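PC12/HTTQ103-GFP, ecdysone-inducible; teb 100 nM; cpd qHTS titration; GFP aggregates read on laser cytometer, Ex 488/Em 500-530 nm.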
PNC inhibitor = High Content Assay for Compounds that inhibit the Assembly of the Perinucleolar Compartment | PC3M PTB-GFP, PNC prevalence imaging, 16 h; stronger effect = lower value | activity change (PNC), negative = inhibition, % at 10 µM | hit rate 3.1% among 140,000;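 active = readout at or below -70, meaning at least 70% loss of cells showing the perinucleolar compartment, a nuclear body marking cancer cells; inconclusive = readout between -30 and a set limit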;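 note: plate controls were DMSO wells for no effect and camptothecin positive control wells for full effect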
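Compounds are pinned in duplicate onto adhered PC3M cells stably expressing GFP-tagged PTB and incubated 16 h at 37 C. Cells are then fixed, nuclei stained with Hoechst, and PNC-positive cells counted.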
HTT cytoprotect = qHTS Multiplex Assay to Identify Dual Action Probes in a Cell Model of Huntington: Cytoprotection (ATP); hit rate 0.14% among 230,000; AID 1471, 2008; Potency, µM (doses to about 56.4 µM), for the others: cytoprotection (ATP increase), hits mostly activators; PC12 HTT-Q103 induced, cytoprotection, ATP luminescence, 40 h; note: potency is the fitted concentration of half-maximal effect; % of control where 0% means no effect; nearly all actives have a fitted effect of over 45% in size
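Rat PC12, Q103 Htt exon1-GFP fusion, ecdysone promoter; tebufenozide inducer 100 nM final; compound titration; qHTS, 1500 cells/well; ATPlite luminescent read.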
IMPase inh = qHTS Assay for Identifying the Cell-Membrane Permeable IMPase Inhibitors; CHO-M1 cells, IP1 accumulation, HTRF TR-FRET ratio; inhibition (IP1 accumulation), % at 46.1 µM; Inositol monophosphatase 1 (Rattus norvegicus), P97697; 120,000 tested, under 10 active; AID 901, 2007; active = well fitted curve in the direction sought with a large enough effect in the signal ratio, not every such curve was filed as active; inconclusive = small, poorly fitted or top-dose-only effect, or a change in a side signal; inactive = no such curve, though single readings can be large or run the other way; the % refers to the signal ratio;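 note: cells stimulated with carbachol in lithium chloride buffer; plate controls were DMSO basal wells for no effect and reference inhibitor wells for full effect; higher means more IMPase inhibition seen as more IP1 and lower FRET ratio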
Target sequence (P97697 whole entry, looked up): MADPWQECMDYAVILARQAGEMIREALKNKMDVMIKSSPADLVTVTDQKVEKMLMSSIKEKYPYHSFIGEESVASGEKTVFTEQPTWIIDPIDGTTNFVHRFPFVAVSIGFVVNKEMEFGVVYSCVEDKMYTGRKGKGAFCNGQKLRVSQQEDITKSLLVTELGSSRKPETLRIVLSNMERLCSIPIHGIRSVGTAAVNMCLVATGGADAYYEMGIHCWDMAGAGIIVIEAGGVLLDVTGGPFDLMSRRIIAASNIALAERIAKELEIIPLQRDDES
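In this qHTS, compounds (final up to 46 uM) act on CHO-M1 cells that are then activated through the M1 receptor with carbachol, in pH 7.4 buffer containing 50 mM LiCl, for 30 min. IP1 accumulation is quantified by the IP-One immunoassay.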
IMPase Li cell = qHTS Assay for Identifying the Cell-Membrane Permeable IMPase Inhibitors: Potentiation with Lithium. hit rate 0.35% among 210,000. AID 1457, 2008. CHO-M1 cells, IP1 TR-FRET (IP-One), carbachol + lithium. Potency, µM (series often up to 59.4 µM), without a hit: at the highest dose activity, negative = IMPase inhibition, most hits filed as inhibitors;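 note: IP1 builds up when IMPase is blocked and the TR-FRET signal falls; potency is the fitted concentration of half-maximal effect; plate controls were basal vehicle for no effect and high inhibitor control for full effect; nearly all actives have a fitted effect of over 50% in size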
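IP1 accumulation measured by competitive TR-FRET in lysed CHO-M1 cells after 30 min compound exposure at 37C, with a small lithium addition to potentiate weak responses. Hill-equation AC50 from ratio and donor-channel data.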
NPSR antagonist = qHTS Assay for Antagonists of the Neuropeptide S Receptor: cAMP Signal Transduction; Q6W5P4; CHO-NPSR cells, cAMP TR-FRET, antagonist mode; Potency, µM (highest dose often 38.3 µM), without a hit: at the highest dose activity change, negative = inhibition, usual class: inhibitors; hit rate 1% among 220,000; AID 1461, 2008; note: potency is the fitted concentration of half-maximal effect; % is set by controls: 0 for no effect and ±100 for the full control effect; nearly all actives have a fitted effect of over 50% in size
Target sequence (Q6W5P4 whole entry, looked up): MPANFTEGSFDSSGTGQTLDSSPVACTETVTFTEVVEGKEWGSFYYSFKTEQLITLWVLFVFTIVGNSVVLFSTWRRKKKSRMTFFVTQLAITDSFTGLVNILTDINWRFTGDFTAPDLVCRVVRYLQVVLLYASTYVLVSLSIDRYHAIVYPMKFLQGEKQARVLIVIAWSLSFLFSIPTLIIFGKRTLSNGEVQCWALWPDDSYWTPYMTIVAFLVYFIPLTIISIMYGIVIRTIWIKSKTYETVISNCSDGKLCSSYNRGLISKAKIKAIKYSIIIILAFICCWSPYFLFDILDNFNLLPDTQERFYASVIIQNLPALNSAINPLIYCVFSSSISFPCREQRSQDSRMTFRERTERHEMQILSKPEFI
Numbers without * were called inactive; [ ] = remark or other dose. Only some compounds are listed: those with a hit (about 3.4% of all), similar ones and a draw of the others. Unless noted, calls come from the whole dose curve; as a rule, active = well fitted curve in the direction sought with a large enough effect; inconclusive = small, poorly fitted or top-dose-only effect, or another doubt; inactive = no such curve, though single readings can be large; an effect the other way counts as inactive or inconclusive.

What do the screens show for `COc1cccc(/C=N/NC(=O)c2cc3c(OC)cccc3[nH]2)c1O`?
HttQ103 aggreg: 2.2µM*; PNC inhibitor: inconclusive; HTT cytoprotect: -87%[10 µM]; IMPase Li cell: 1%; NPSR antagonist: 10%

How did CCC(=O)Nc1ccc(-c2csc(C)n2)cc1 do in these assays?
HttQ103 aggreg: -6%; PNC inhibitor: -30; IMPase Li cell: 4%; NPSR antagonist: 7%

Results for CC(C)OC(=O)Cn1nnc2c(cnn2-c2ccccc2)c1=O ?
HttQ103 aggreg: -1%; PNC inhibitor: -100*; HTT cytoprotect: -8%[10 µM]; IMPase inh: 12; IMPase Li cell: 7%; NPSR antagonist: 5%[46.1 µM]

How did Cc1ccccc1OCCSCc1nc2ccccc2[nH]1 do in these assays?
HttQ103 aggreg: 3.5µM*; PNC inhibitor: inconclusive; HTT cytoprotect: 3%[10 µM]; IMPase inh: -15; IMPase Li cell: 9%; NPSR antagonist: 9%

What do the screens show for `O=C(c1cc(C(F)(F)F)cc(C(F)(F)F)c1)N1CCC[C@@]2(CCN(c3ccccc3)C2)C1`?
HTT cytoprotect: 9%; IMPase Li cell: 7%

How did Cn1c(Cl)cnc1C1CC(=O)c2cc(Cl)ccc2O1 (stereo not drawn) do in these assays?
HttQ103 aggreg: inconclusive; PNC inhibitor: -112*; HTT cytoprotect: -34%[10 µM]; IMPase inh: 10; IMPase Li cell: 9%; NPSR antagonist: 7%[46.1 µM]

What do the screens show for `COCCNc1cc(-c2ccccc2C)ncn1`?
HTT cytoprotect: -30%; IMPase Li cell: -1%

How did Cc1ccc(-n2nc3c(n2)/C(=N/O)CC/C3=N\O)cc1 do in these assays?
HttQ103 aggreg: 2%; PNC inhibitor: -100*; HTT cytoprotect: -31%[10 µM]; IMPase inh: 2; IMPase Li cell: 10%; NPSR antagonist: -11%[46.1 µM]

How did C=CCn1c(-c2ccc(N)cc2)nc2ccccc21 do in these assays?
HttQ103 aggreg: -1%; PNC inhibitor: 0; HTT cytoprotect: -27%; IMPase inh: -2; IMPase Li cell: -7%[38.3 µM]; NPSR antagonist: 2%[46.1 µM]

Results for O=[N+]([O-])c1ccc(O)c(/C=N/Nc2nc3ccccc3[nH]2)c1 ?
HttQ103 aggreg: inconclusive; PNC inhibitor: -93*; HTT cytoprotect: -85%[10 µM]; IMPase inh: 0; IMPase Li cell: 9%; NPSR antagonist: -16%

Results for COc1ccc(C2(CNC(=O)c3cccs3)CCOCC2)cc1 ?
HttQ103 aggreg: -8%; HTT cytoprotect: 3%[10 µM]; IMPase Li cell: 8%; NPSR antagonist: 0%

Results for Cc1cc(C)c(-c2cc([C@H](C)O/N=C3/[C@H]4OC4[C@@H](O)[C@H]4[C@H]3CCn3c(=O)n(-c5ccccc5)c(=O)n34)on2)c(C)c1 (stereo partly drawn) ?
HTT cytoprotect: -282%[10 µM]

How did CC(C)c1ccccc1-n1c(SCc2cc(=O)oc3ccc4ccccc4c23)nnc1-c1cccnc1 do in these assays?
HttQ103 aggreg: 13%; PNC inhibitor: inconclusive; HTT cytoprotect: -15%[10 µM]; IMPase inh: 3; IMPase Li cell: 7%; NPSR antagonist: 10µM*

Results for CC/C=C1/OC(=O)c2ccccc21 ?
HTT cytoprotect: -11%; IMPase Li cell: -14%

Results for CCOC(=O)c1sc(NC(=O)CSc2nnnn2-c2ccc(C)c(C)c2)nc1C ?
HttQ103 aggreg: 13%; PNC inhibitor: 18; HTT cytoprotect: -21%; IMPase inh: -2; IMPase Li cell: -13%[38.3 µM]; NPSR antagonist: -14%[46.1 µM]

What do the screens show for `O=C(CN1CCN(CCO)CC1)Nc1ccccc1`?
HttQ103 aggreg: 11%; PNC inhibitor: -100*; HTT cytoprotect: 26%[10 µM]; IMPase inh: 7; IMPase Li cell: 0%; NPSR antagonist: -1%[46.1 µM]

What do the screens show for `O=C(OCC(=O)N1CCc2ccccc21)c1cncc(Br)c1`?
HttQ103 aggreg: inconclusive; HTT cytoprotect: 2.2µM*; IMPase Li cell: 8%; NPSR antagonist: -1%

What do the screens show for `C=CCc1cccc(/C=C/c2cc(=O)c3ccccc3[nH]2)c1O`?
HttQ103 aggreg: 3.2µM*; PNC inhibitor: inconclusive; HTT cytoprotect: -88%[10 µM]; IMPase Li cell: 4%; NPSR antagonist: -6%

What do the screens show for `Cc1cc(=O)c2cccc(Br)c2[nH]1`?
HttQ103 aggreg: 8%; PNC inhibitor: -100*; HTT cytoprotect: 24%[10 µM]; IMPase inh: -8; IMPase Li cell: -11%; NPSR antagonist: -6%[46.1 µM]

Results for CCCCCCNC(=O)Nc1ccc(S(=O)(=O)Nc2ccc(CCNC[C@H](O)COc3ccc(O)cc3)cc2)cc1 ?
HTT cytoprotect: -224%; IMPase Li cell: 1%

Results for CCOC(=S)SCC(=O)N1CCc2cc(OC)c(OC)cc2C1C1C(=O)CC(C)(C)CC1=O (stereo not drawn) ?
HttQ103 aggreg: 18%; PNC inhibitor: inconclusive; HTT cytoprotect: 16%[10 µM]; IMPase Li cell: -8%; NPSR antagonist: 7%

How did CC(Oc1ccc(Cl)cc1Cl)C(=O)Nn1cnnc1 (stereo not drawn) do in these assays?
HttQ103 aggreg: -4%; PNC inhibitor: -119*; HTT cytoprotect: 15%[10 µM]; IMPase inh: -3; IMPase Li cell: -3%; NPSR antagonist: -2%

How did O=C(O)C1CCCN1S(=O)(=O)c1ccccc1 (stereo not drawn) do in these assays?
HttQ103 aggreg: -17%; PNC inhibitor: -23; HTT cytoprotect: 4%[10 µM]; IMPase inh: -14; IMPase Li cell: 2%; NPSR antagonist: 4%[46.1 µM]

How did C/C=C/COC(=O)c1[nH]c2c(c1C)C(=O)CC(c1ccco1)C2 (stereo not drawn) do in these assays?
HttQ103 aggreg: 10%; PNC inhibitor: -102*; HTT cytoprotect: -36%[10 µM]; IMPase inh: -3; IMPase Li cell: 13%; NPSR antagonist: -5%

Results for CCc1nnc(NC(=O)c2ccc(Cl)c(S(=O)(=O)N3CCc4ccccc4C3)c2)s1 ?
HttQ103 aggreg: 3%; PNC inhibitor: -1; HTT cytoprotect: -6%[10 µM]; IMPase Li cell: 6%; NPSR antagonist: -32%

What do the screens show for `COc1ccc(NC(=O)CN2CCC3(O)CCCCC3C2c2ccccc2OC)cc1` (stereo not drawn)?
HttQ103 aggreg: 4%; PNC inhibitor: 16; HTT cytoprotect: -18%; IMPase inh: inconclusive; IMPase Li cell: -6%[38.3 µM]; NPSR antagonist: inconclusive

Results for Cc1cc(C)n(-c2ccc3cccc(NS(C)(=O)=O)c3n2)n1 ?
HttQ103 aggreg: 8.9µM*; PNC inhibitor: -14; HTT cytoprotect: -59%; IMPase inh: 2; IMPase Li cell: 33%[38.3 µM]; NPSR antagonist: -5%[46.1 µM]

What do the screens show for `CCOc1ccccc1C1CC(=O)NC2=C1C(=O)CC(C)(C)C2` (stereo not drawn)?
HttQ103 aggreg: 35µM*; PNC inhibitor: 31; HTT cytoprotect: -29%; IMPase inh: 5; IMPase Li cell: -9%[38.3 µM]; NPSR antagonist: -13%[46.1 µM]
